Reference: PubChem BioAssay AID1508600 (Functional Genomics Laboratory (NCATS/FGL), 2020)
The whole screen tested about 53,000 sequences, of which about 3,700 (7%) were called active.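 Rule for the calls: active = gene knockdowns whose robust z-score for IL-1 alpha signal is at least 2 or at most -2, so actives lie on both sides; inactive = the rest.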 The sample as a whole holds a higher share of actives than the screen did.

experiment: Components of the Cytosolic LPS Sensing Pathway: Gene Identification via Genome-wide siRNA Screen; conditions: RAW264.7 macrophages, IL-1a HTRF, actives lie on both sides, screened at 100 nM (by protocol), cells primed 5 h with Pam3CSK4 first;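 note: robust z of the log signal after scaling to non-targeting control siRNA wells of the plate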
Summary of the method: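 Supernatant IL-1a by HTRF from RAW264.7 cells primed with Pam3CSK4 (5 hours) and transfected with LipidA (24 hour) after 48h siRNA knockdown at 100 nM; cell viability checked with CellTiter-Glo.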

Row | Sequence | z-score
1 | GGCCAGAUAUUAUAAGAAATT against Gtdc1 | 0.332 (inactive)
2 | CCUAACACUAGUCUCAGAATT against Olfr873 | 0.192 (inactive)
3 | GGAUUUAUUUGCCAACACUTT against Actbl2 | -2.28 (active)
4 | GGUGAUAUGUGUGGGCUUGTT against Fahd2a | -2.06 (active)
5 | GCAUGCCUAAAUUUGGGACTT against Fyb | 0.805 (inactive)
6 | GGAAGGUGUCUGUAAUAUATT against Slamf9 | -0.0451 (inactive)
7 | GGCACUGGAAAUAAAACCCTT against S100a14 | -0.766 (inactive)
8 | CCCUGGACUAAGGAUCACCTT against Cops5 | -1.2 (inactive)
9 | CCAAAGGUGACCACAGAUUTT against Zfp444 | 1.13 (inactive)
10 | GGUCUGAAAAUGGAAUACCTT against Vps13a | 1.8 (inactive)
11 | CGAAACUUACCAGGAGUCGTT against Ttyh2 | -2.31 (active)
12 | GCUAAGUUGGAAUUUCCACTT against Chtop | 2.05 (active)
13 | CGGAACUCUGCCACAAGUUTT against Zfp36 | 1.27 (inactive)
14 | GACCUGUUUUGUCUUUUGCTT against Ms4a4c | 1.34 (inactive)
15 | GGAUAUGAACAAUAGCAUATT against Kcna1 | 2.2 (active)
16 | GCGUGUUAGGAAAAACUCUTT against Pars2 | 1.36 (inactive)
17 | CCCAGGCUAUUUCAACAAUTT against Arhgef11 | -1.24 (inactive)
18 | GCAAACUGCCCUCUUUGUGTT against Olfr1024 | 2.54 (active)
19 | GGACAAUGCAGUGCUGAAATT against Car2 | 3.37 (active)
20 | GGCAACAUGACAAUUGUGGTT against Olfr1215 | -0.00863 (inactive)
21 | GGCACACACAUCAAAAGGATT against A530021J07Rik | -2.63 (active)
22 | GGUGGUAGCUUUGUACUUUTT against Nxnl2 | 0.829 (inactive)

Row | Sequence | z-score
23 | CGCAGUUAUAUUCCACCACTT against Slain1 | -0.317 (inactive)
24 | GCCAAUCGUAACUUGCUAATT against Arhgap19 | 0.865 (inactive)
25 | GGAUCUCUUUUUUCACAUGTT against Kcne2 | 0.605 (inactive)
26 | GGAAAGUUGGACCUUCUGATT against Adamts6 | 2.35 (active)
27 | CCACCAGAUACAUAUUUGUTT against Gnpnat1 | -0.352 (inactive)
28 | GGAUACUUUAUGGUAUUUCTT against 9130023H24Rik | 1.45 (inactive)
29 | GCCAAAACUCUGUUAGAUATT against Anapc7 | -0.931 (inactive)
30 | GGAAAGCACUUUUAUUCCUTT against Sgip1 | -0.901 (inactive)
31 | CCUAUCUUUUCCCUACAUGTT against Cyp4a31 | 2.01 (active)
32 | GGAUACAAAUCCAGAUUCUTT against Pex26 | -0.982 (inactive)
33 | GGCCUUGGUGAAAAUGCAGTT against Plaat1 | -2.07 (active)
34 | CGGUGGAAUUCGUUAGAAGTT against Ireb2 | -0.183 (inactive)
35 | GCAUGAUCGUGUUUGUUUATT against Srpk2 | 0.722 (inactive)
36 | CGAAAGAGAUGAUGAUAAUTT against Arrdc3 | 0.641 (inactive)
37 | GGAUAUCCUUACAAGGACCTT against Tmco3 | -0.646 (inactive)
38 | CCAUCAAUUGGAAAUCUUUTT against Tnn | -1.01 (inactive)
39 | GGUGUCCGUAAAUGGAGUGTT against A430033K04Rik | 0.809 (inactive)
40 | GGUUUCCAGUAAGAUCUUATT against Mdn1 | 2.21 (active)
41 | CCUUGGACUUGAGUUCCAATT against Ssu2 | 1.58 (inactive)
42 | CCUAAUAAGCCAUAUGCAUTT against Alkbh8 | -0.449 (inactive)
43 | GCUUAGAGCUUCAUAUAGCTT against Tlr12 | -0.367 (inactive)
44 | GGUGAUGAUGAUGGGCAACTT against Cdkn2a | 2.02 (active)

Row | Sequence | z-score
45 | GGCUGCCUAUCCCUAAACUTT against Cpt2 | -0.625 (inactive)
46 | CCACGAUAUUCCAGGUCUGTT against AF067063 | -1.54 (inactive)
47 | GCUGAUGUUAAAUUCGCAGTT against Serpinb3b | 1.33 (inactive)
48 | GGCCGACAAUUUGUCAGUUTT against Uaca | -1.19 (inactive)
49 | CCCACCAGUAAGGAGUUCATT against Dido1 | -0.177 (inactive)
50 | GGGUUUCAAUGGCACAAUUTT against Kif3b | 2.12 (active)
51 | CCUACAGUAUGUGGCAGAUTT against Grb7 | -1.49 (inactive)
52 | GGAUAGAGACUGCUGGGUUTT against Zfp579 | 0.248 (inactive)
53 | GGAAGGGUUUGUUUGUUUATT against Nkiras1 | 1.55 (inactive)
54 | GGUAGCACUUUGUAUUUUATT against Spg7 | 0.575 (inactive)
55 | GUAUCCUUCACAACUGUCUTT against Olfr786 | -1.66 (inactive)
56 | GCCAUCUUCGGUCAACUCUTT against Olfr969 | -2.87 (active)
57 | GGAAUCAGCAAACUCAACCTT against Rnase11 | -0.748 (inactive)
58 | GGUUGUGUUUACCAUGAAGTT against Rps6ka6 | 0.684 (inactive)
59 | CCUACAGUGACCUUUCCCGTT against Apcs | -1.22 (inactive)
60 | GGAGAAAUUCCCUUGCCACTT against Kbtbd12 | -0.0157 (inactive)
61 | CGUUCAUGUUGUAAGUAUCTT against Olfr1196 | 0.461 (inactive)
62 | GCCACUAAAUCCUGUUUCCTT against Ydjc | -0.0858 (inactive)
63 | GCAGAGUGCUCGUAGAGUGTT against Heatr5a | 0.96 (inactive)
64 | GGCCUCCUAACAAUUCAGCTT against Foxp1 | 0.0693 (inactive)
65 | GCAAAUUGGUCAUCGACUGTT against Alg1 | 0.0456 (inactive)
66 | GGUGUAGCUGGAAUUGGCATT against Nlrp4b | -0.0207 (inactive)

Row | Sequence | z-score
67 | GGAAUGAUUUUUGUUUGCUTT against Sf3b3 | -1.6 (inactive)
68 | CCUGAAAGAAAAGAAGGACTT against Ptms | 0.107 (inactive)
69 | CCACCUAUUACAUGAUCUUTT against Rnf32 | -0.23 (inactive)
70 | CCAGCAUUAUCCAUAUCAATT against Nat2 | 0.786 (inactive)
71 | UUGGUUCAACCUCAUCAUATT against Olfr869 | 2.07 (active)
72 | GGUGAAGUUGAAUGGAAGUTT against Crebzf | -0.9 (inactive)
73 | GCUAAUACGAUUUACUUUGTT against Cntn6 | 0.586 (inactive)
74 | GGGAAUUCACACUGUCUGGTT against Tmem176a | -1.73 (inactive)
75 | GGAGUAAUGAUAAGCCCUCTT against Tex264 | -0.0637 (inactive)
76 | GGCCCUUCUGGACUAUCAUTT against Ccdc83 | 3.39 (active)
77 | GGAGCAUCUAUGAUUACAATT against Iqcg | 3.24 (active)
78 | GGUGGACAACCAGUUCUACTT against Mapk10 | 1.27 (inactive)
79 | GAGCUUCUAAUUCACCCUATT against Abcc6 | 0.181 (inactive)
80 | CCGCCAUAGGCUCCUUCAATT against Acat3 | 0.915 (inactive)
81 | CCAAGCCUUAAUAAGUCAATT against Ccp110 | -2.52 (active)
82 | GGAGGCAUUCGCAUAGACGTT against Tra2a | 1.68 (inactive)
83 | GCUAAAGAAAAGUGGAGACTT against Pbdc1 | 0.165 (inactive)
84 | GGUGAAGAAGGAGACAAAGTT against Tmem43 | 0.347 (inactive)
85 | GGGAGACUGUGAAGCUUUATT against Elk4 | 3.22 (active)
86 | GGUGGUGUGUGAUGAGAAUTT against Pabpc6 | 0.649 (inactive)
87 | GGAUCUUCUGGAUAGAAUGTT against Prc1 | 1.16 (inactive)
88 | GGCAGUGAAGAGAAGAAGUTT against Trub2 | -0.835 (inactive)

Row | Sequence | z-score
89 | GGCUCAUCGAGAUUAACCCTT against Carns1 | 0.195 (inactive)
90 | CCUCUGCUACUCUUAUUGUTT against Ttn | -0.523 (inactive)
91 | CGGGAUAUCAUUCUCCAUATT against Lnpep | 0.62 (inactive)
92 | CCGCUUCUCUAGUGAAUAATT against Uros | -1.56 (inactive)
93 | GGCAAGUCUUUAAAAGUCCTT against Xrcc2 | -1.48 (inactive)
94 | GGUGGUCACUAAGAAGUUCTT against Prps1l1 | 2.48 (active)
95 | GGGCGUGAAUUCAGAGAUUTT against Pcdhgb5 | -0.00376 (inactive)
96 | GGGAUAAAAACCAUGGUUUTT against Pramel27 | 0.113 (inactive)
97 | GGCCAGGAGAAGAAGAUACTT against Tet2 | -0.261 (inactive)
98 | GGGCGACACAAGGUUUUUGTT against Kif3a | 2.61 (active)
99 | CCUUUUCAAGCUAACAACATT against Gba2 | -0.0808 (inactive)
100 | GGCCCUGUGUCAAAUCAGUTT against Zfand6 | 2.1 (active)
101 | GCCAUAUCAACUAGUGCAGTT against Siglech | 2.36 (active)
102 | GUCUUUGGAAAUCUACUCATT against Olfr1189 | -1.21 (inactive)
103 | CCAGUUAAGCCAAACUAUGTT against Wdr5 | -2.21 (active)
104 | GGUCUGAUUCACCAUAAUUTT against Sspn | 0.313 (inactive)
105 | GGUGAUCAAGGACAUUUAATT against Psma5 | 0.0545 (inactive)
106 | GGCACUACAACGGAACUCATT against Slco5a1 | -1.82 (inactive)
107 | GGCUGUCAUACUUUCAGGGTT against Hyal5 | 2.51 (active)
108 | CGUCAUGCAUUUUUCUAAATT against Trim24 | 0.489 (inactive)
